PubChem BioAssay AID778 (Sanford-Burnham Center for Chemical Genomics, 2007)
Screen size: about 96,000 compounds; about 20,000 (21%) were called active.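 Rule for the calls: active = CYP2C19 inhibition above a set limit at 5 µM in the primary screen (cut at about 50% in these data); inactive = the rest.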 Not all results are given here.

biological target: Cytochrome P450 2C19 (Homo sapiens) (UniProt P33261); test: blockers of cytochrome P450 2C19 activity – biochemical, luminescence, ADME assay, primary screen (AID 778); conditions: CYP2C19 Supersomes, luciferin-H EGE luminescence, 30 min; at 5 µM; hits give high values;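 note: plate controls were negative control wells for no effect and 2.5 mM tranylcypromine positive control for full effect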
Sequence (P33261 whole entry, looked up): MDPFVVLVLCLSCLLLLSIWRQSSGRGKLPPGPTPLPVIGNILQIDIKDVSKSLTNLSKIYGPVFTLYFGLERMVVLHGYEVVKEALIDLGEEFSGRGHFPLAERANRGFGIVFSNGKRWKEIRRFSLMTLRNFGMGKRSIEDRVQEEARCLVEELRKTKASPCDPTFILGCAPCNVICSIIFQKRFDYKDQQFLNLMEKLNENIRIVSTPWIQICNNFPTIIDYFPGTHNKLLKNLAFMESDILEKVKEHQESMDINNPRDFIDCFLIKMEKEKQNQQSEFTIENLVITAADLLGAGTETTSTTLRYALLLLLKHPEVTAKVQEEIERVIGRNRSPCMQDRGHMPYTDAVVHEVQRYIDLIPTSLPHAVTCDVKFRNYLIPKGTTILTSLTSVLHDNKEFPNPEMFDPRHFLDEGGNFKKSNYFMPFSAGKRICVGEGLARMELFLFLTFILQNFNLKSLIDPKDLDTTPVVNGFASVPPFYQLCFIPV

inhibition, inactive:
O=C1CC(c2ccccc2)CC(O)=C1C=NCCN1CCOCC1 (stereo not drawn) 0.2%
CO/N=C/c1ccc(N2CCN(C(=O)c3cccc(Cl)c3)CC2)c([N+](=O)[O-])c1 33.8%
Cc1c(CCO)c(=O)[nH]n1C(=O)c1c(F)cccc1F 10%
CCCNC(=O)Nc1ccccc1C(=O)Nc1ccc(OC)cc1 40.1%
CC1=NN(C(=O)c2ccccc2Br)C(O)(c2cccnc2)C1 (stereo not drawn) 16.7%
CCOc1ccccc1NC(=O)C1CCN(S(=O)(=O)c2c(C)nn(C)c2C)CC1 44.7%
N#CC(C(N)=O)=C1CCC2(CC1)OCCCCO2 24.1%
O=C(CN1C(=O)CSc2ncccc21)N1CCOCC1 13%
Cc1cc(=O)oc2cc(OC(C)C(=O)Nc3ccc(N4CCOCC4)cc3)ccc12 (stereo not drawn) 27.5%
O=C(O)c1cccnc1NC1CCCC1 6.9%
COC(=O)CN(c1nc(C)c(Cl)c(OC)n1)S(=O)(=O)c1ccc(C)cc1 19.1%
C=CCN(c1ccc(C(N)=O)cc1)S(C)(=O)=O -3.9%
O=C(NC1CC1)c1ccc2c(c1)NC(=O)c1ccccc1S2 -13.6%
CCc1c(C)c2c(C)[nH]nc2oc1=O 34%
O=C(CSC1=NCCS1)Nc1nc(-c2ccccc2)cs1 22%
COC(=O)c1ccc(Oc2nc(Nc3ccc(F)cc3)nc(N3CCCC3)n2)cc1 32.3%
CCOC(=O)N1CCC(Nc2c(NCCCN3CCN(CC)CC3)c(=O)c2=O)CC1 4%
CC(=O)c1ccc(NC(=O)N[C@@H](Cc2ccccc2)C(=O)O)cc1 28.5%
CCc1nc(Nc2ccc3nccnc3c2)c2oc3ccccc3c2n1 -11.6%
COc1cccc2cc(C(=O)N(C)C)c(=O)oc12 -22.6%
O=C(NCc1ccco1)C1CCCN(S(=O)(=O)c2cccc3nonc23)C1 (stereo not drawn) 18.2%
c1ccc(-c2cc(-c3nnc4sc(-c5ccccn5)nn34)[nH]n2)cc1 10.4%
CCNC(=O)c1sccc1-n1cccc1 16.3%
COc1cccc2sc(Nc3nc(C)c(C(C)=O)s3)nc12 12.5%
CCCCc1nnc(NC(=O)CSc2nc(C)cc(=O)[nH]2)s1 4.3%
CCOC(=O)c1c(NC(=O)c2ccc(N3CCOCC3)c([N+](=O)[O-])c2)sc(C)c1C 2.9%
CCOC1CS(=O)(=O)CC1OCC (stereo not drawn) -10.9%
CC(C)c1cc(C(=O)O)n[nH]1 -11.8%
CCc1nnc(NC(=O)c2cccs2)s1 14.6%
Cc1cccc(N2CCN(C(c3ccccc3)c3nnnn3CC3CCCO3)CC2)c1C (stereo not drawn) 12.7%
Cc1cc(Br)ccc1NC(=O)C1CCCO1 (stereo not drawn) 46.4%
CC(C)(C)NC(=O)Cn1cnc([N+](=O)[O-])n1 6.1%
COc1cccc(N2CCN(C(=O)Nc3ccc4c(c3)NC(=O)CO4)CC2)c1 -6.5%
CCOc1ccc(S(=O)(=O)Nc2nc3cc(OC)ccc3s2)cc1 16.3%
O=c1[nH]c2ccccc2n2c(-c3ccccc3)nnc12 32.6%
Cc1ccc(NC(=O)NCC(c2cccnc2)N2CCOCC2)cc1 (stereo not drawn) -7.8%
Cc1cnc(NC(=O)CSc2c(Cl)cccc2Cl)s1 -7.1%
CCOc1ccc(NC(=O)c2ccccc2NS(C)(=O)=O)cc1 16.2%
CCc1ccc2c(c1)cc(CN(C(=S)Nc1ccccc1Cl)C1CC1)c1nnnn12 -11.2%
CCCCOC(=O)Nc1sc2nc(C)cc(C)c2c1-n1cccc1 9.4%
Cc1cc(C)c(NC(=O)CS(=O)CC(=O)Nc2cccnc2)c(C)c1 (stereo not drawn) 13.1%
CCN(CC)CCCNC(=O)c1cc(-c2cccc(Cl)c2)on1 -2.7%
CC1(C)CC(CCC(=O)Nc2ccccc2Cl)C(=O)O1 (stereo not drawn) 1.2%
Cc1cccc(C)c1NC1=NC(=S)N(c2ccc(N(C)C)cc2)C1(C)C -1%
O=C(Nc1cccc2c1CCCC2)C1CCN(C(=O)NC2CCCCC2)CC1 2.3%
CCn1c(SCC(=O)Nc2cccc(F)c2)nnc1-c1cc2cc(Br)ccc2o1 7.3%
COC(=O)Cc1nc2ccccc2[nH]1 3%
Cc1ccc(-c2cc(C(=O)N/N=C/C=C/c3ccco3)c3ccccc3n2)cc1C -4.3%
CCCNC(=O)c1ccc(Cl)c(Cl)c1 -2.2%
NC(=O)c1ccccc1NC(=O)c1ccccc1F -8.5%
Cc1cccc(NC(=O)c2ccccc2NC(=O)C(C)(C)C)n1 30.7%
CCOCCCN1C(=O)CN(C2CCCCC2)C(=O)C1c1ccc(OCC)c(OC)c1 (stereo not drawn) 0.6%
Fc1ccc(N2CCN(Cc3cnc(Oc4ccc(Br)cc4)s3)CC2)cc1 2.8%
CSc1ccccc1NC(=O)c1cc(C2CC2)on1 31.1%
COc1ncnc2c1N=C1CC(C)(C)CC(N)=C1S2 4.5%
COc1cc(C2C(C(=O)Nc3ccc(F)cc3)=C(C)Nc3nc(CCCO)nn32)cc(OC)c1OC (stereo not drawn) 11.1%
CCCCNc1ccc(C(=O)Nc2cccc(C)n2)cc1[N+](=O)[O-] -3%
CC(NC(=O)c1ccco1)C(=O)Nc1nc(-c2ccccn2)cs1 (stereo not drawn) 6%
O=C(CCCOc1ccccc1)Nc1cccc(C(=O)O)c1 1.2%
CCOc1ccc(-c2c(C)n([O-])c3c([n+]2=O)CCCC3)cc1 9.2%
CC(C)C(=O)Nc1nnc(Sc2ccc(N(C)C)cc2)s1 47.8%
O=c1c2ccccc2nc2n1C(CSc1ccc(Cl)cc1)CN2 (stereo not drawn) 18.3%
CCOC(=O)CSc1nnc(CNC(=O)c2ccco2)n1-c1ccc(F)cc1 -4.9%
FC(F)(F)c1nnc2ccc(N3CCN(c4ccccc4)CC3)nn12 27.9%
COc1ccc(-n2nnnc2SCC(=O)Nc2ccccc2)cc1 48.1%
OC(C#CCN1CCOCC1)(c1ccccc1)C1CCCCC1 (stereo not drawn) 36.7%
CCOC(=O)N1CCN(Cc2oc(CO)cc(=O)c2O)CC1 5.4%
COC(=O)c1cccc(NC(=O)CSc2nc(C)cc(=O)[nH]2)c1 20.8%
CCOC(=O)c1c(C)[nH]c(C(=O)NCc2ccccc2OC)c1C 44.3%
COCCOC(=O)c1sc(=S)n(CCOC)c1N 47.6%
CCC(=O)Nc1nc(OC)cc(OC)n1 2.1%
CC(=O)Nc1ccc(NC(=O)CN2CCCC(C)C2)c(Cl)c1 (stereo not drawn) 19.8%
CC(C)CCn1c(CN(C)Cc2ccccc2)nc2c1c(=O)n(C)c(=O)n2C 42.8%
COc1ccc(S(=O)(=O)N2CCCC(C(=O)Nc3ccc(NC(=O)c4ccccn4)cc3)C2)cc1 (stereo not drawn) 20.8%
O=C(NCc1ccco1)C1(c2ccc(Cl)cc2)CCCC1 39.8%

inhibition, active:
Cc1ccc(-c2nnn(CC(=O)N(CCO)C(C(=O)NC(C)(C)C)c3ccncc3)n2)cc1 (stereo not drawn) 74%
OC(COc1ccc2c(c1)CCC2)CN1CCN(c2cccc(Cl)c2)CC1 (stereo not drawn) 59.3%
CC(C)NC(=O)CSc1nnc(COc2ccccc2Cl)o1 60.8%
CCOC(=O)CSc1nnc(CNC(=O)c2cccs2)n1-c1cc(OC)ccc1OC 58.2%
COc1ccc(OC)c(S(=O)(=O)Nc2ccccc2F)c1 85.9%
Clc1ccc2c(c1)C1=C(C(c3ccncc3)O2)C(c2ccc(Br)cc2)n2ncnc2N1 (stereo not drawn) 86.1%
COc1ccc(S(=O)(=O)Nc2ccc(F)cc2)c(C)c1C 94.9%
Cc1cccc(NC(=O)CSc2nnc(CCCCCNC(=O)OC(C)(C)C)o2)c1C 63.7%
COc1ccc(CN(C(=O)c2cccs2)c2nccs2)cc1OC 100%
CCOC(=O)[C@H]1CCC[C@@H](NS(=O)(=O)c2ccc(NC(C)=O)cc2)C1 57.9%
CCCc1nc2ccccc2c(C(=O)OCc2nnc(-c3cc(OC)c(OC)c(OC)c3)o2)c1CC 69.1%
O=C(CCN1C(=O)C2C3C=CC(C3)C2C1=O)Nc1ccccc1F (stereo not drawn) 56.5%
Cc1noc(C)c1C(=O)OCC(=O)/C=C1\N(C)c2ccccc2C1(C)C 60.2%
Cc1ccsc1CNn1cnnc1SCc1ccccc1F 83.4%
Cc1cccc(C(=O)N2CCCN(C(=O)c3cccc(C)c3)CC2)c1 90.5%
COc1ccc(C)cc1NC(=O)CCS(=O)(=O)c1cccc2nonc12 82.1%
CCOC(=O)N1CCN(C(=O)COc2ccc(Br)cc2)CC1 59.1%
O=S(=O)(c1ccc(Br)cc1)n1ccc2ccccc21 66.4%
COc1ccc2c(c1)C(C)=CC(C)(C)N2C(=O)CNCc1ccc2c(c1)OCO2 84.8%
O=C(CSCc1ccccc1)N1CCc2ccccc21 51.6%
O=C1c2ccccc2C(O)N1Cc1ccccc1Cl (stereo not drawn) 80.7%
COc1ccc(C2C(C#N)=C(N)Oc3n[nH]c(C)c32)cc1CN1CCN(c2ccc(F)cc2)CC1 (stereo not drawn) 70.4%
O=C1CCc2cc(S(=O)(=O)N3CCC(C(=O)NCc4ccccc4Cl)CC3)ccc2N1 88.6%
